# Assay outcomes deposited in PubChem by National Center for Advancing Translational Sciences (NCATS).
# NS1 function inh = inhibitors of influenza NS1 protein function; Potency, µM (titrated, usually from 46.1 µM), for the others: at the highest dose activity, positive = more growth; hit rate 0.4% among 270,000; AID 2326; note: potency is the fitted concentration of half-maximal effect; actives are rising curves; nearly all actives have a fitted effect of over 50% in size
#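 S. cerevisiae expressing influenza A NS1, grown in glucose, washed, then diluted 1:100 into pH 6.0 -URA galactose medium with 23 nl compound. Growth recovery read as OD600; NS1-free strain serves as control.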
# SARS PLP yeast = inhibitors of SARS-CoV papain-like protease in yeast; S. cerevisiae expressing SARS-CoV PLpro, growth rescue; Potency, µM (doses to about 32.9 µM), without a hit: at the highest dose activity, positive = growth rescue, usual class: activators; hit rate 0.19% among 330,000; note: potency is the fitted concentration of half-maximal effect; 0% is about no effect; nearly all actives have a fitted effect of over 55% in size
# AMA1 RON2 block = AMA1-RON2 (P. falciparum) interaction inhibition; AlphaScreen AMA1-biotinylated RON2 peptide binding; AID 720542; hit rate 0.2% among 360,000; Potency, µM (top dose mostly 58.2 µM), without a hit: top-dose activity change, negative = inhibition, hits mostly inhibitors; active = well fitted inhibition curve with a large enough effect; inconclusive = small, poorly fitted or top-dose-only effect; inactive = no such curve, though single readings can be large or run the other way;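 note: potency is the fitted concentration of half-maximal effect; 0% = vehicle wells and -100% = peptide control; nearly all actives have a fitted effect of over 45% in size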
#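 AMA1 (3D7) with his tag at 25 nM final met compounds first, then biotinylated RON2 peptide at 25 nM; detection used donor plus acceptor beads, 10 µg/mL apiece, read by AlphaScreen after 30 min at room temperature.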
# Flu NS1 inh = validation of influenza NS1 protein function inhibitors. activity change, negative = inhibition, % at 32.9 µM. AID 492980. 1,400 tested, under 10 active. shares compounds with NS1 function inh. influenza NS1 function cell assay, 15-point titration; note: 0% is about no effect
# Flu PR8 replic = influenza NS1 inhibitors: inhibition of influenza A/PR/8/34 replication | AID 504647 | shares compounds with NS1 function inh | MDCK infected influenza A/PR/8/34, virus titer TCID50; hits give low values | hit rate 30% among 95 | virus titer (log TCID50), log10 TCID50 at 5 µM; call rule not given here
# * = called active by the depositor; ? = inconclusive; / = no result shown; ! = not active in a repeat; [ ] = remark or other dose. This is a sample that favours compounds with a hit; in the whole collection about 0.65% have one here. Unless noted, calls come from the whole dose curve.
SMILES,NS1 function inh,SARS PLP yeast,AMA1 RON2 block,Flu NS1 inh,others
Cc1ccnc(OC(C(=O)O)C(OCc2ccccc2)(c2ccccc2)c2ccc(C(F)(F)F)cc2)n1 (configuration not stated),?,5.4%,-1.5%,28.4,
NS(=O)(=O)c1ccc(NCc2ccccc2OCc2ccccc2F)cc1,18.3%,-1.7%,-16.0%,/,
Cc1cc(C)nc(OC(C(=O)O)C(OCc2ccccc2)(c2ccccc2)c2ccccc2)n1 (configuration not stated),17.0%,-3.8%,3.1%,/,
O=C(Cn1cnc2c(oc3ccccc32)c1=O)NCCc1ccccc1,5.01µM*,/,4.8%,-13.2,
O=C(N/N=C/c1c(O)n(CCc2ccc(F)cc2)c(=O)[nH]c1=O)c1ccccc1,9.4%,2.0%,94.9%,/,
COc1cc(/C=C2\C(=N)N3N=C(S(C)(=O)=O)SC3=NC2=O)ccc1OS(=O)(=O)c1ccc(C)cc1,1.5%,?,46.6%,/,
Cc1ccc(CN2CCN(Cc3cn(C(C)C)c4ccccc34)CC2CCO)o1 (configuration not stated),1.2%,-0.7%,-5.4%,/,
CN1CCN(c2ccc(-c3cc(O)c4ncccc4c3)cc2)CC1,/,-9.1%,/,/,
CC(c1ccccc1)N(NC(=O)C(O)(c1ccccc1)c1ccccc1)C(=O)c1ccccc1 (configuration not stated),12.3%,12.5%,0.6%,/,
Cc1cc(C)n2nc(SCC(=O)N(CCC#N)c3ccc(F)cc3)nc2n1,/,1.8%,4.5%,/,
CCc1ccccc1OCCCOc1ccc(OC)cc1,2.82µM*,?,41.5%,-37.6,Flu PR8 replic=8
Nc1cc(N)nc(SCC(=O)N2CCN(S(=O)(=O)c3ccccc3)CC2)n1,11.2µM*,-1.4%,-1.9%,4.5,
COC(=O)c1cccc(-n2c(C)cc(/C=C3\SC(=O)NC3=O)c2C)c1,/,/,-11.8%,/,
CCOCCCNC(=O)C(NC(=O)c1ccc(NC(C)=O)cc1)c1ccc(Cl)cc1 (configuration not stated),0.4%,7.2%,-21.2%,/,
O=C(CCc1ccc(O)cc1)c1c(O)cc(O)cc1O,12.6µM*!,8.5%,9.8%,0.2,
CN1CCc2c(sc3c2c(=O)n(-c2ccccc2)c2nnc(SCc4ccc(Cl)cc4)n32)C1,12.6µM*,-2.2%,-1.8%,14.1,
Cc1ccc(C)n1NC(=O)c1ccc(O)cc1,11.2µM*,14.2%,-6.2%,18.3,
CCOC(=O)c1oc2cc(O)ccc2c(=O)c1-c1ccccc1OC,-35.1%,-7.3%,-1.4%,/,
Cc1ccc(NS(=O)(=O)c2cc(C(=O)Nc3cccnc3)ccc2C)cc1,-10.8%,-4.7%,-2.8%,/,
CCCn1c(CCNc2nc(-c3ccc(Cl)c([N+](=O)[O-])c3)cs2)nc2cc(Cl)c(Cl)cc21,8.91µM*,-3.7%,-3.5%,37.2,Flu PR8 replic=8
CC(C)c1ccc(O)c(O)c(=O)c1 (tested in a mixture with another compound),-65.4%,/,/,/,
CCn1c2ccccc2c2cc(NC(=O)COC(=O)c3cccc(S(=O)(=O)NC)c3)ccc21,10µM*,-3.6%,-2.3%,1.9,Flu PR8 replic=7.33*
COc1ccc2cc(C3CC(c4ccco4)=NN3S(C)(=O)=O)c(Cl)nc2c1 (configuration not stated),0.5%,0.2%,-26.6%,/,
COc1cccc(CNS(=O)(=O)c2c(C)[nH]c(C)c2C(=O)N2CCCC2)c1,2.8%,-0.2%,-10.4%,/,
CCOc1c([N+](=O)[O-])cc2c(C)c(C(=O)N3CCN(C)CC3)oc2c1OCC,-3.3%,-1.9%,-4.0%,/,
SMILES,NS1 function inh,SARS PLP yeast,AMA1 RON2 block,Flu NS1 inh,others
Cc1cc(C)nc(NS(=O)(=O)c2ccc(NC(=S)NC(=O)C(C)(C)C)cc2)n1,-9.3%,4.4%,-4.9%,/,
Cc1ccc(OCCC(=O)OCC(=O)NCCc2ccc(Cl)cc2)cc1,/,-2.1%,11.1%,/,
CC(=O)Nc1ccccc1NC(=O)C/C(C)=N/NC(=O)C(=O)N1CCCCC1,-2.6%,1.4%,27.8%,/,
CC(C)c1ccccc1-n1c(SCC(=O)N2CCc3ccccc3C2)nc2ccccc2c1=O,22.4µM*,27.8%,-5.2%,-7.2,
O=C(CCNS(=O)(=O)c1ccc2c(c1)CCC(=O)N2)NCc1ccc2c(c1)OCO2,3.8%,6.4%,-0.1%,/,
CN(C1CCCCC1)C(CNS(=O)(=O)c1ccc(Cl)cc1)c1ccccc1 (configuration not stated),2.8%,-0.3%,3.3%,/,
CC1CCCCC1NC(=O)COC(=O)c1ccc2c(=O)n3c(nc2c1)CCC3 (configuration not stated),/,-4.1%,-0.7%,/,
O=C(N/N=C/c1ccc2c(c1)OCO2)c1cc(-c2ccc(F)cc2)nc2ccccc12,?,0.5%,-5.4%,-0.9,
Cc1ccc(C(c2c(C)[nH][nH]c2=O)c2c(C)[nH][nH]c2=O)cc1,-36.8%,-0.3%,-3.2%,/,
CCCOc1ccc(C(=O)Nc2cc(-c3nn4c(C)nnc4s3)ccc2C)cc1,4.47µM*,11.5%,9.5%,4.6,
O=c1c2c3nc4ccccc4nc3n(Cc3ccccc3)c2ncn1Cc1ccco1,15.8µM*,-6.3%,-13.0%,-14.3,
CCOC(=O)C1=C(C)NC2=C(C(=O)CCC2)C1c1cn(Cc2ccc(Cl)cc2Cl)nc1-c1ccccc1 (configuration not stated),?,4.6%,1.0%,2.1,Flu PR8 replic=8
COc1ccc(S(=O)(=O)NCCN2CCOCC2)c(C)c1C,0.1%,0.3%,-8.9%,/,
Cc1cc2cc(CNC(=O)c3ccc(C)c([N+](=O)[O-])c3)ccc2[nH]1,8.91µM*,-20.0%,-2.0%,-23.0,
CSc1ncccc1C(=O)Nc1ccc(S(=O)(=O)NC2=NCCCCC2)cc1,-5.6%,-1.0%,-19.7%,/,
O=C(N/N=C/c1c(O)n(-c2ccc(Cl)cn2)c(=O)c2ccccc12)C1CC1,3.3%,-5.5%,-0.2%,/,
Cc1ccc(S(=O)(=O)NC(C)C(=O)OCC(=O)Nc2sccc2C(N)=O)cc1 (configuration not stated),/,/,-5.2%,/,
CCc1ccccc1OCCOc1ccc(C)cc1OC,-49.8%,-3.8%,88.9%,/,
COc1c(C(=O)NNC(=O)c2ccccc2)csc1Br,-3.6%,-1.7%,21.5%,/,
CC1(C(=O)OCC(=O)NNC(=O)COc2ccc(Cl)cc2)CC1(Cl)Cl (configuration not stated),/,-0.7%,129.1%,/,
CC(=O)c1ccc(N2CCN(C(=O)c3cc(-c4ccc5c(c4)OCO5)nc4ccccc34)CC2)cc1,12.6µM*,-2.5%,-4.1%,3.0,Flu PR8 replic=8
Cc1ccc(S(=O)(=O)C/N=C(/NC(=S)N(c2ccccc2)c2ccccc2)c2ccccc2)cc1,10µM*,17.3%,11.0%,?,
COc1ccc(C)cc1S(=O)(=O)N1CCN(C(=O)c2ncoc2-c2ccccc2C)CC1,?,2.2%,-5.1%,-20.1,
Cc1c(C(=O)N(C)Cc2ccc(OC(F)F)cc2)oc2ccccc12,-2.1%,0.3%,25.1%,/,
COc1ccccc1-c1cnc(C(O)c2ccc(F)cc2C)[nH]1 (configuration not stated),/,/,4.6%,/,
COc1ccc(C2NC(=O)NC(C)=C2C(=O)OC2CCCCC2)cc1 (configuration not stated),/,/,-16.4%,/,
